High-throughput results from PubChem BioAssay.
Ba CapD inh: CapD enzyme inhibition. purified CapD enzyme, fluorescence intensity read-out; active compounds read low. z-score (test concentration not listed). hit rate 0.23% among 140,000. AID 492967; in the data active = z-score mostly below about -2.9, no sharp cut-off; inactive = mostly above about -1.9
* = called active by the depositor. Shown is part of a subset that was picked to be rich in hits.

SMILES	Ba CapD inh
COc1cc(C2NC(=O)N(C)C(C)=C2C(=O)OCCOc2ccccc2)cc(Cl)c1O (configuration not stated)	-0.33
O=C(Nc1ccccc1)Nc1nc(-c2ccco2)cn1/N=C/c1ccccc1	-0.34
O=C(c1cn(Cc2nc(-c3cccs3)no2)c2ccccc12)C(F)(F)F	0.055
CCCn1c(/N=C/c2c[nH]c3ccccc23)nc2ccccc21	-4.11*
NC(=O)CSc1sc(=S)sc1SCC(N)=O	-1.14
CCCCN(CC)Cc1ccc(CNC(=O)Nc2ccccc2)o1	-5.07*
Cc1cc(NS(=O)(=O)c2ccc(N=Cc3ccccc3O)cc2)no1	2.15
COc1cccc(/C=N/NC(=O)c2ccc(C(F)(F)F)cc2)c1OC	0.25
CCCCSc1nnc2c(n1)OC(c1cc3c(cc1Br)OCO3)Nc1ccccc1-2 (configuration not stated)	0.69
CCOC(=O)C1=C(C)N=c2s/c(=C/c3ccc4c(c3)OCO4)c(=O)n2C1c1cc(OC)ccc1OC (configuration not stated)	-0.13
CN1CCC(=C2c3ccccc3CC(=O)c3sccc32)CC1	-0.295
O=C(NCCN1CCOCC1)c1ccc2c(c1)ncn2-c1ccc(OCc2ccccc2)cc1	-1.75
O=C(O)c1cc(C=Nc2ccc(S(=O)(=O)NC3NC=CS3)cc2)c2c(c1)COCO2 (configuration not stated)	-5.2*
CCOC(=O)c1nc2ccccc2c(C)c1C	-0.98
CC(=O)c1c(C)oc2ccc(N(C(=O)c3ccccc3Cl)S(=O)(=O)c3cccc([N+](=O)[O-])c3)cc12	-0.03
COC(=O)c1cc(Oc2ncnc3scc(-c4ccc(C)cc4)c23)cc(C(=O)OC)c1	0.165
CN(C)/C=C/C=C/c1cc(=O)cc(/C=C/C=C/N(C)C)o1	-14.6*
O=C(O)CCN1C(=O)/C(=C/c2ccco2)SC1=S	-6.08*
CC(C)(C)c1ccc(C(=O)Nc2c3c(nn2-c2ccc(Cl)cc2)CSC3)cc1	-0.37
O=C(Cc1ncn[nH]1)NCCc1ccccc1	-5.82*
CN(C)c1ccc(N/C=C/C(=O)c2ccco2)cc1	-2.41
CCOC(=O)C1=C(O)c2ccccc2C1=O	0.15
CC(=O)n1c(=O)sc2ccccc21	-2.1
Cn1nc(-c2ccc(Br)s2)c(Br)c1C(F)(F)F	0.2
COC(=O)c1cnc(NCc2cccnc2)c2ccccc12	46.4
SMILES	Ba CapD inh
COC(=O)CC1(c2ccc(Cl)cc2)C(=O)c2ccccc2C1=O	64.2
Cc1noc(/C=C/N(C)C)c1S(=O)(=O)NCCN1CCC(Cc2ccccc2)CC1	-2.55
N#Cc1ccc(Oc2ccccc2)cc1C#N	-0.08
O=C1/C(=C\c2ccc(Br)o2)CC/C1=C/c1ccc(Br)o1	-1.23
CCN1C(=O)/C(=C\c2ccco2)C(C(=O)OC)=C1C	-0.87
CCCCCCCc1ccc(C2C(C#N)=C(C)NC3=C2C(=O)c2ccccc23)cc1 (configuration not stated)	-0.635
CC(=O)Oc1cc(C)c2c(c1)oc(=O)c1ccccc12	1.64
O=c1[nH]c2ccc(N=Cc3cc(Br)c(O)c(Br)c3O)cc2[nH]1	-3.34
Cc1cc2c3c([nH]c2cc1S(=O)(=O)N(CCN1CCOCC1)Cc1ccco1)CCCC3=O	0.25
C=CCN1C(=O)/C(=C\c2ccc(-c3ccc(Cl)c([N+](=O)[O-])c3)o2)C(=O)NC1=S	-0.335
O=C1COc2ccccc2N1C(=O)c1ccc(Cl)cc1	-4.1*
O=[N+]([O-])c1ccc(S(=O)(=O)N(C2CC2)C2CCN(Cc3ccccc3)CC2)cc1	-0.505
CCNc1nc(OC)nc(N2CC(=O)N(CC(=O)OCC)C2=N)n1	-0.04
CCN(CC)C(=O)c1sc(NC(=S)Nn2cnnc2)c(C(=O)OC)c1C	-3.06
CCOC(=O)C1=C(C)N=c2s/c(=C\c3ccc(OC)cc3OC)c(=O)n2C1c1ccc(OC)c(OC)c1 (configuration not stated)	-0.13
CCOC(=O)c1sc2nc(SCC#N)n(Cc3ccco3)c(=O)c2c1C	4.04
COc1ccc(/C=C/C(=O)NCc2ccncc2)cc1	0.25
COC(=O)Cn1c(=N)n(CCN2CCOCC2)c2ccccc21	-0.095
COC(=O)CN1C(=S)N(C)C(=O)/C1=C/c1ccco1	-4.13*
CCn1c(NN)nc2ccccc21	-0.05
O=C(NCCCO)Nc1ccc2nc(-c3ccco3)c(-c3ccco3)nc2c1	-7.29*
CCOC(=O)/C(C#N)=C/Nc1ccc2c(c1)OCO2	-0.6
O=c1c2nccnc2nc(SCc2ccc(F)cc2)n1Cc1ccccc1	-0.305
NC(CO)C(=O)NNCc1ccc(O)c(O)c1O (configuration not stated)	0.07
CC(=O)N1C(=O)/C(=C\C(=O)c2ccc(C)cc2)c2ccccc21	-0.995
SMILES	Ba CapD inh
CC(Oc1cccc(Cl)c1)C(=O)O/N=C(\N)c1cccnc1 (configuration not stated)	-6.04*
O=C(Cc1ccccc1)c1ccc(O)cc1	-0.055
COc1ccc(S(=O)(=O)n2c(SCc3ccc(C(F)(F)F)cc3)nc3ccccc32)cc1	0.45
N#CC1=C(SCC(N)=O)NC(=O)CC1c1ccccc1 (configuration not stated)	0.105
Cc1noc(/C=C/N(C)C)c1S(=O)(=O)NC1CCCCC1	-4.21*
CC1=C(C(=O)OC2CCCC2)C(c2ccccc2)NC(=O)N1 (configuration not stated)	-0.055
CSC(C)C(=O)C1=C(O)c2ccccc2C1=O (configuration not stated)	-2.13
CCOC(=O)c1sc(COc2ccccc2OC)nc1C	-2.67*
CN1CCN(S(=O)(=O)c2cc3c(c([N+](=O)[O-])c2)-c2c(cc(S(=O)(=O)N4CCN(C)CC4)cc2[N+](=O)[O-])C3=O)CC1	0.02
O=C(O)Cc1ccccc1C(=O)N1CCN(c2nc(-c3ccccc3)ns2)CC1	-0.96
Cc1ccccc1-n1[nH]c(C)c(C=Nc2ccc([N+](=O)[O-])cc2Cl)c1=O	-1.54
O=C(O)c1ccc(Br)o1	-1.11
CCOc1cc(C2C(C#N)=C(N)Oc3n[nH]c(-c4ccc([N+](=O)[O-])cc4)c32)ccc1OC (configuration not stated)	-1.11
COC(=O)C1=CN(N(C(C)=O)C(C)=O)C(=O)CC1	-9.17*
O=C(Cc1ccccc1)NCC1(c2ccccc2)CCCC1	-0.045
CCc1ccc(/C=C2\C(=N)N3N=C(N4CCCC4)SC3=NC2=O)cc1	0.555
CC1Cc2ccccc2N1S(=O)(=O)c1ccccc1 (configuration not stated)	-0.785
Cc1ccc(S(=O)(=O)c2nc(NC3CCS(=O)(=O)C3)sc2Cl)cc1 (configuration not stated)	0.27
COC(=O)c1ccc([C@@H]2Nc3c(C)cccc3[C@@H]3C=CC[C@@H]32)cc1	0.475
CC(C)Sc1[nH]c2ccccc2c1N=Nc1c(Cl)cc(Cl)cc1Cl	-1.51
COc1ccc2nc(N3CCCC3)sc2c1	-0.295
Cn1c(=O)n(C)c2cc(S(=O)(=O)N(Cc3ccccc3)C(=O)c3ccncc3)ccc21	-7.59*
COc1cc(NC(=O)c2sc3ncnc(N4CCCCC4C)c3c2C)cc(OC)c1OC (configuration not stated)	-1.61
O=C(O)CN1C(=O)/C(=C\c2cccc([N+](=O)[O-])c2O)SC1=S	-2.96
O=C1NCC(=Nc2ccccc2)C(=O)N1	0.245
Cc1cc(S(=O)(=O)/N=C(\N)c2cccnc2)cc(C)c1F	-0.265
N=C1S/C(=C/c2ccc(-c3ccccc3C(=O)O)o2)C(=O)N1c1nccs1	-2.13
Cc1cc(C)n(-c2ccc(C(=O)O)cc2)n1	0.57
